D1 potentiator: enhances dopamine response at the human D1 receptor. P21728. HEK293 TREx D1 cells, calcium flux, dopamine EC20 potentiation. 360,000 tested, 0.036% active. AID 504651. potentiation, % at 10 µM; in the data active = potentiation above about 30%; note: 0% is about no effect
D1 ag: activates the human D1 dopamine receptor. HEK293 T-REx D1 cells, calcium flux, agonist mode. activation, % at 2 µM. 360,000 tested, 1% active. AID 504660; in the data active = activation above about 30%; note: 0% is about no effect
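Inducible HEK293 T-REx D1 cells, force-coupled to calcium signalling, were plated at 4000 cells/well with tetracycline and held overnight at 30 C. After no-wash calcium dye loading, compound-evoked calcium rise over 180 s flagged agonists.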
D1 antag: blocks dopamine activation of the human D1 receptor. activity change, negative = inhibition, % at 10 µM. HEK293 TREx D1 cells, calcium flux, dopamine EC80; active compounds read low. P21728. 360,000 tested, 3.2% active; in the data active = activity change below about -30%; note: % is set by controls: 0 for no effect and ±100 for the full control effect
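Tetracycline-induced HEK293 Trex D1 cells, force-coupled to calcium, dye-loaded; compounds added and read 180 s, then EC80 dopamine added and calcium flux tracked kinetically another 180 s.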
D3 antag: antagonists of human D3 dopamine receptor; D3R cells, DiscoveRx beta-arrestin luminescence, antagonist mode; active compounds read low; P35462; max response, negative = inhibition, %; 360,000 tested, 2.5% active; in the data active = max response below about -50%; inconclusive = no clear call, values can overlap the other calls; note: % is set by controls: 0 for no effect and ±100 for the full control effect
Target sequence (P35462 whole entry, looked up): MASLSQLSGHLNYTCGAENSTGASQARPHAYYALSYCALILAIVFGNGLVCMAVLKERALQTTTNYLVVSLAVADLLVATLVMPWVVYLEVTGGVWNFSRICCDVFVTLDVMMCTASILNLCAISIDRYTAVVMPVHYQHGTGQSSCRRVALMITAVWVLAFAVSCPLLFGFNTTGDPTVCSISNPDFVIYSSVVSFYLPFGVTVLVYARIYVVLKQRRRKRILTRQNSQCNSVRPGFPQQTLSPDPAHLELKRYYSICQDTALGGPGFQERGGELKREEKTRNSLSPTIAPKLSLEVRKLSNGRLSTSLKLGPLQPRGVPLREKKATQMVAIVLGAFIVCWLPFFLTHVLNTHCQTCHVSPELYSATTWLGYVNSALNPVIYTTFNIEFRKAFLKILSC
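Cells plated overnight at 1500 cells/well, then exposed to library compounds with dopamine controls for 90 minutes at 37 degrees C. DiscoveRx reagent added for 30–60 minutes at room temperature; luminescence read, quantitative HTS format.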
DRD3 agonist: activates the human D3 dopamine receptor. P35462. D3R DiscoveRx beta-arrestin cells, luminescence, 90 min. max activation, %. 410,000 tested, 0.58% active. AID 652048; in the data active = max activation above about 30%; note: 0% is about no effect
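Agonist mode: compounds and dopamine controls were applied to plated cells for 90 min at 37 degrees C after an overnight attachment at 1500 cells/well. Luminescent read-out followed 30 - 60 minutes at room temperature with DiscoveRx detection reagent.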
ERG-DNA inh: blocks human ERG Ets domain binding to DNA; P11308; fluorescence polarization, His-ERG Ets domain / labelled DNA; Potency, µM (titrated, usually from 76.9 µM), without a hit: at the top dose FP activity, negative = inhibition, usual class: inhibitors; 370,000 tested, 0.028% active; active = well fitted inhibition curve with a large enough effect in the polarisation, with a control signal flat; inconclusive = small, poorly fitted or top-dose-only effect, or effect the other way, or a change in a side signal; inactive = no such curve, though single readings can be large or run the other way; the % refers to the polarisation;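 note: polarization taken with two DNA probes labelled with fluorescein and Texas red; potency is the fitted concentration of half-maximal effect; % of control where 0% means no effect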
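His-tagged ERG Ets domain (1 uM in the protein solution; 300mM KCl, 50mM Tris-HCl, 1mM EDTA, 1mM DTT, pH 7.5) received compound, then a probe mix of 5 nM fluorescein-DNA and 100nM Texas-615-DNA. Fluorescence polarization was read for both dyes.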
* marks the source's active call; other numbers are inactive results; ? = inconclusive; . = no result shown; ! = a repeat was not active. Only some compounds are listed: those with a hit (about 6.1% of all), similar ones and a draw of the others.

SMILES | D1 potentiator | D1 ag | D1 antag | D3 antag | DRD3 agonist | ERG-DNA inh
Cc1ccc(O)c(NC(=O)c2ccc(Br)c(S(=O)(=O)N3CCCCC3)c2)c1 | -2.4 | 14.3 | -58.2* | . | -9.1 | 1.7%
Nc1ccc(C23CC4CC(CC(CO)(C4)C2)C3)cc1 | -0.8 | 9.5 | -3.8 | 13.4 | 1.1 | 0.0%
O=C1C=CC(=O)N1CCNc1ncc(C(F)(F)F)cc1Cl | -8.8 | 1.3 | -25.1 | -112.6* | -12.2 | 0.1%
O=C(Cc1cccs1)N1CCN=C1SCc1ccccc1F | -5.2 | 0.3 | -36.3* | 15.2 | 4.2 | 7.3%
O=C(NCC1CCN(S(=O)(=O)c2ccccc2)CC1)Nc1ccc(F)cc1F | -3.0 | 5.0 | -57.7* | -4.2 | -2.1 | -17.4%
CCC1OC23CCCCC2C(C#N)(C(=N)O3)C1(C#N)C#N (stereo not drawn) | -7.5 | 4.8 | -18.1 | -28.8 | -4.8 | -6.6%
Cc1ccnc(NC(c2ccccc2)c2ccc3cccnc3c2O)c1 (stereo not drawn) | . | . | . | -12.1 | 13.0 | 4.3%
NS(=O)(=O)c1ccc(CCNC(=O)NC23CC4CC(CC(C4)C2)C3)cc1 | -5.2 | 0.7 | . | 6.7 | 4.6 | -7.5%
CCN(CC)S(=O)(=O)c1ccc2oc(C(=O)Nc3ccc(Br)cc3F)c(C)c2c1 | -2.0 | 1.9 | 24.2 | . | -2.2 | 2.4%
CCOc1ccccc1-c1nnc(SCc2ccc(Cl)cc2)o1 | 3.9 | 61.5* | -29.4 | . | 4.6 | -0.8%
Cc1ccccc1NC(=O)c1c(C)nc(SCC(=O)OCc2ccccc2)c(C#N)c1-c1ccc(F)cc1 | -5.5 | 2.0 | 1.3 | 0.8 | 7.3 | -10.2%
CC(=NCC1CCCO1)C1=C(O)CC(C)(C)CC1=O (stereo not drawn) | -3.2 | 3.4 | -11.0 | 0.0 | 2.0 | 9.6%
CC(=O)c1c(C)[nH]c(C(=O)COC(=O)c2cccnc2Cl)c1C | -0.9 | 10.7 | -33.2* | -28.5 | 0.7 | -5.2%
CC(=O)c1ccc(OC(C)C)c(CSc2nc(O)cc(=O)[nH]2)c1 | -0.3 | 2.4 | -9.2 | -103.2* | -31.8 | -2.3%
C[C@H](CO)N1C[C@H](C)[C@@H](CN(C)C(=O)NC2CCCCC2)Oc2ccc(NC(=O)Cn3cnnn3)cc2C1=O | . | . | . | 12.3 | -3.9 | 4.5%
O=[N+]([O-])c1cccc(S(=O)(=O)N2CN(c3ccc(Br)cc3)c3nc4ccccc4nc32)c1 | . | . | . | -7.1 | -2.1 | -19.6%
CCOC(=O)c1sc(C)c2c1NC1(CCCCC1)NC2=O | 2.8 | 2.1 | 1.2 | 4.1 | 46.8* | 9.2%
Cc1ccc(S(=O)(=O)CNC(=S)c2ccc3ccccc3c2)cc1 | -5.5 | 0.7 | -11.4 | 0.0 | -4.3 | -0.7%
Cc1nc(C)c(-c2csc(N)n2)s1 | -7.3 | 2.8 | -31.0* | -4.8 | 2.0 | 11.5%
CC(=O)c1ccc(OC2(C)CCN(CCOc3ccc(C)cc3)C2)cc1 (stereo not drawn) | . | . | . | -17.9 | 48.2* | .
O=C(Nc1cccc(C(F)(F)F)c1)OCc1ccncc1 | . | . | . | -2.3 | -6.4 | -0.2%
Nc1nc(Cl)cc(NCCc2ccc(O)cc2)n1 | -7.0 | 16.3 | -9.1 | 1.6 | -24.6 | 1.1%
COc1ccc(C(=O)c2ccc(OC)cc2OC)cc1 | -1.1 | 0.4 | -48.5* | 0.0 | 6.1 | -7.3%
CC(C)(C)OC(=O)N1Cc2ccccc2C[C@H]1C(=O)NC1CCCC1 | -9.6 | -0.4 | -6.0 | -2.0 | -3.3 | -0.8%
CC1=Nc2cc(C(=O)NC3CCCC3)ccc2Sc2ccc(Cl)cc21 | -4.2 | 2.3 | 1.6 | . | -14.1 | -11.2%
SMILES | D1 potentiator | D1 ag | D1 antag | D3 antag | DRD3 agonist | ERG-DNA inh
COc1ccc(N2CCN(C(=O)C3CCN(S(=O)(=O)c4ccc5c(c4)oc(=O)n5C)CC3)CC2)cc1 | -3.0 | 1.5 | -2.9 | -13.1 | 1.0 | -2.7%
O=[N+]([O-])c1cc(Br)c2nsnc2c1N1CCOCC1 | -7.2 | 0.9 | -44.5* | 0.4 | 5.2 | -3.5%
C[C@H](CO)N1C[C@H](C)[C@@H](CN(C)S(=O)(=O)c2cn(C)cn2)Oc2ccc(NS(=O)(=O)c3ccccc3)cc2C1=O | . | . | . | 6.7 | 35.3* | 5.3%
O=C(/C(=C/c1ccc(Cl)cc1)c1nc2ccccc2[nH]1)c1cccs1 | -5.0 | 7.6 | -4.4 | -65.2* | -14.1 | 15.0%
C#CCOCCOCCOCCNc1nc(N2CCN(C(=O)CCCCCCCCCCNC(=O)Cn3cc(CCCCCN)nn3)CC2)nc(N2CCN(C(=O)CCCCCCCCCCNC(=O)Cn3cc(C[C@@H](C)O)nn3)CC2)n1 | 42.5* | 25.7 | 8.5 | 4.6 | -7.2 | 7.4%
COc1ccccc1CN(C)C[C@H]1OCc2cnnn2CCCC(=O)N([C@@H](C)CO)C[C@@H]1C | . | . | . | 23.3 | -2.7 | .
O=[N+]([O-])c1cc(Cl)cc(/C=N\Nc2ccccn2)c1O | -5.6 | 1.4 | 11.9 | -106.2* | -34.1 | -2.8%
CCCc1cc(=O)[nH]c(SCC(=O)N2CC3(C)CC2CC(C)(C)C3)n1 (stereo not drawn) | . | 2.2 | -46.9* | 1.6 | 0.9 | -2.1%
COc1ccc2[nH]c3c4c(ccc3c2c1)C(=O)C=CC4=O | -2.0 | 2.2 | -13.8 | -104.8* | -18.1 | 44.2%
CCn1c(SC(C)C)nnc1C1CCN(S(=O)(=O)c2ccc(OC)cc2)CC1 | -2.5 | 1.4 | 4.4 | 3.3 | 1.5 | -1.4%
CCCCN1C(=N)N([C@@H](CCC)CN2CCC[C@H]2CN2C(N)=NC[C@@H]2Cc2ccccc2)C[C@H]1Cc1ccccc1 | . | . | . | -79.5* | -47.8 | 12.2%
CC(NC(=O)c1ccc(N2CCCC2=O)cc1)c1ccccc1 (stereo not drawn) | -4.9 | 2.0 | -0.4 | 13.1 | -9.2 | 5.3%
CCCN(CC(=O)Nc1ccccc1OC)C(=O)CNC(=O)c1ccc(C)s1 | . | . | . | 2.4 | 1.7 | 0.2%
COC(=O)c1ccc(N2CCN(S(=O)(=O)c3ccc(Br)cc3)CC2)c([N+](=O)[O-])c1 | -2.1 | 7.3 | -32.7* | -12.4 | 5.8 | 2.2%
O=C(c1nc2ccccn2c1CNCCCn1ncc2ccccc21)N1CCOCC1 | -3.0 | 0.4 | -42.1* | -17.4 | -15.7 | 1.9%
COc1ccc(CNS(=O)(=O)c2cc(Br)cc3c2N(C(C)=O)C(C)C3)cc1 (stereo not drawn) | -6.0 | 1.4 | -4.7 | -89.0* | 0.0 | -0.6%
Cc1ccc(C(=O)CCC(=O)OCc2nnc(-c3ccccc3)o2)cc1 | -4.2 | 14.1 | -9.1 | -60.1* | 2.9 | 2.9%
Cc1ccc(NC(=O)c2ccc(-n3cccn3)c([N+](=O)[O-])c2)cc1 | -6.9 | 6.7 | -6.3 | -52.6* | -8.3 | -12.4%
CCC(C)(CC(=O)O)CC(=O)Nc1cc(C(F)(F)F)cc(C(F)(F)F)c1 (stereo not drawn) | 2.0 | 0.7 | 4.2 | 17.3 | 31.5* | -3.8%
NS(=O)(=O)c1ccc(NC(=O)COc2ncnc3c2cnn3-c2ccccc2)cc1 | -0.8 | 3.1 | 9.0 | -10.0 | -8.8 | 4.1%
